In PubChem BioAssay (EPA / NIEHS):
Results filed as inconclusive are left out. Where a structure was tested more than once in an assay, its records may differ in their call. Activity calls are given as the source filed them. Rule for the calls, unless noted: active = hit-call score of the fitted dose curve at least 0.9, where 1 is the maximum; inactive = score below 0.9.

Key:
[1] = read-out: Tumor necrosis factor (Homo sapiens) (UniProt P01375); assay: BSK_BT_xTNFa: BioMAP Diversity Plus: BT Assay for Tumor necrosis factor alpha (TNF-alpha) Biomarker Activity (AID 2284230); conditions: primary human B cells with PBMC
Summary of the method: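 Compounds were added to a B cell plus PBMC co-culture, and after 24 h secreted TNF-alpha was quantified with Luminex xMAP technology, with responses fitted upward from the DMSO control.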

[2] = read-out: Vascular cell adhesion molecule 1 (VCAM1), VCAM1 (gene 7412); assay: BSK_MyoF_VCAM1: BioMAP Diversity Plus: MyoF Assay for Vascular cell adhesion molecule 1 (VCAM1) Biomarker Activity (AID 2284231); conditions: primary human lung fibroblasts
Summary of the method: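 Primary human lung fibroblasts (BioMAP MyoF system) dosed with chemical, VCAM-1 measured by ELISA 24 hours later. Fitted in the positive direction against DMSO; parallel SRB staining assessed cytotoxicity.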

[3] = read-out: Collagen I, COL1A1 (gene 1277); assay: BSK_MyoF_CollagenI: BioMAP Diversity Plus: MyoF Assay for Collagen I Biomarker Activity (AID 2284238); conditions: primary human lung fibroblasts
Summary of the method: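 Primary human lung fibroblasts (MyoF system) treated 24 h; Collagen I quantified by ELISA and fitted in positive direction against DMSO. Parallel SRB total-protein staining assessed overt cytotoxicity.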

[4] = read-out: Collagen III, COL3A1 (gene 1281); assay: BSK_MyoF_CollagenIII: BioMAP Diversity Plus: MyoF Assay for Collagen III Biomarker Activity (AID 2284239); conditions: primary human lung fibroblasts
Summary of the method: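 Primary human lung fibroblasts (BioMAP MyoF system) exposed 24 h. Collagen III measured by ELISA; positive-direction fit relative to DMSO.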

[5] = read-out: Actin alpha 1 (ACTA1), ACTA1 (gene 58); assay: BSK_MyoF_ACTA1: BioMAP Diversity Plus: MyoF Assay for Actin alpha 1 (ACTA1) Biomarker Activity (AID 2284244); conditions: primary human lung fibroblasts
Summary of the method: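 ELISA read-out of a-SMA in primary human lung fibroblast cultures, 24 h post-dosing. Activity scored in the positive direction versus DMSO baseline.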

[6] = read-out: Basic fibroblast growth factor (bFGF), FGF2 (gene 2247); assay: BSK_MyoF_bFGF: BioMAP Diversity Plus: MyoF Assay for Basic fibroblast growth factor (bFGF) Biomarker Activity (AID 2284246); conditions: primary human lung fibroblasts
Summary of the method: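 Primary human lung fibroblast culture, 24 h compound exposure; ELISA read-out of bFGF. Positive-direction fit vs DMSO baseline. Cytotoxicity: SRB stain (0.1% SRB, 10% TCA fixation, 560 nm) in parallel wells.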

[7] = read-out: Collagen IV, COL4A1 (gene 1282); assay: BSK_MyoF_CollagenIV: BioMAP Diversity Plus: MyoF Assay for Collagen IV Biomarker Activity (AID 2284247); conditions: primary human lung fibroblasts
Summary of the method: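 ELISA read-out of Collagen IV in lung fibroblast cultures, 24 h post-dosing; gain of signal relative to DMSO vehicle baseline defines activity.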

[8] = CCTE_Mundy_HCI_hNP1_Casp3_7: CCTE's Caspase-Glo 3/7 Assay in human neuroprogenitor cells for Apoptosis, Mundy Lab (AID 2284240)
Summary of the method: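 Luminescent caspase-3/7 readout, 26.5 h post-dose, in human neural progenitor cells from WA09 embryonic stem cells. Cells grew 40–44 h at 37 °C, 5% CO2 before chemical addition. Activity analysed as signal increase over DMSO baseline.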

[9] = CCTE_Mundy_HCI_hNP1_CellTiter: CCTE's Cell Titer-Glo 2 Assay in human neuroprogenitor cells for Viability, Mundy Lab (AID 2284241; active = hit-call score of the fitted dose curve at least 0.9, where 1 is the maximum;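 for AC50: a hit is a drop in ATP luminescence versus DMSO meaning reduced viability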)
Summary of the method: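 Viability read as luminescent ATP content (CellTiter-Glo, 30 min room temperature) twenty-four hours after dosing, relative to DMSO. Cells: WA09-derived hNP1 neuroprogenitors on poly-L-ornithine/laminin, plated 40 to 44 hours before chemical.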

[10] = read-out: Monokine induced gamma interferon (MIG), CXCL9 (gene 4283); assay: BSK_KF3CT_MIG: BioMAP Diversity Plus: KF3CT Assay for Monokine induced gamma interferon (MIG) Biomarker Activity (AID 2284248); conditions: primary human keratinocytes with fibroblasts
Summary of the method: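 Human keratinocyte–foreskin fibroblast co-culture; MIG measured by ELISA 24 h after chemical dosing, fitted upward versus DMSO. Cytotoxicity was assessed in parallel cultures by SRB total-protein staining read at 560 nm.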

[11] = read-out: Vascular cell adhesion molecule 1 (VCAM1), VCAM1 (gene 7412); assay: BSK_BF4T_VCAM1: BioMAP Diversity Plus: BF4T Assay for Vascular cell adhesion molecule 1 (VCAM1) Biomarker Activity (AID 2284249); conditions: primary human bronchial epithelial cells with fibroblasts
Summary of the method: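 Cell-surface VCAM-1 quantified by ELISA after 24 h chemical exposure of human bronchial epithelial/dermal fibroblast co-cultures, with SRB staining in parallel wells for cytotoxicity; DMSO baseline, positive-direction fitting.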

[12] = read-out: Collagen I, COL1A1 (gene 1277); assay: BSK_hDFCGF_CollagenI: BioMAP Diversity Plus: hDFCGF Assay for Collagen I Biomarker Activity (AID 2284250); conditions: primary human foreskin fibroblasts
Summary of the method: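 ELISA read-out of Collagen I in human dermal foreskin fibroblast cultures, 24 h after dosing. Gain of signal versus DMSO vehicle defines activity.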

[13] = read-out: Plasminogen activator inhibitor-1 (PAI1), SERPINE1 (gene 5054); assay: BSK_KF3CT_PAI1: BioMAP Diversity Plus: KF3CT Assay for Plasminogen activator inhibitor-1 (PAI1) Biomarker Activity (AID 2284252); conditions: primary human keratinocytes with fibroblasts
Summary of the method: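 Keratinocyte + dermal fibroblast co-culture (human primary); 24 h post-dose; PAI-1 by ELISA; gain-of-signal fit vs DMSO control.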

[14] = read-out: Monocyte Chemoattractant Protein-1 (MCP1), CCL2 (gene 6347); assay: BSK_IMphg_MCP1: BioMAP Diversity Plus: IMphg Assay for Monocyte Chemoattractant Protein-1 (MCP1) Biomarker Activity (AID 2284253); conditions: primary human endothelial cells with macrophages
Summary of the method: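 ELISA readout of MCP-1 at 24 hours in IMphg co-cultures of venular endothelial cells and macrophages, normalised to DMSO; parallel cultures stained with sulforhodamine B for overt cytotoxicity.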

[15] = TAMU_HCS_1.5hr_SingleDonor1434_Cytotoxicity: Cytotoxicity Assessment using High-content Screening (HCS) Fluorescent Imaging for the Texas A&M University (TAMU) 1.5-hr Human Induced Pluripotent Stem Cell (iPSC)-derived Cardiotoxicity Assay (AID 2284234; active = hit-call score of the fitted dose curve at least 0.9, where 1 is the maximum)
Summary of the method: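 Nuclear counts from Hoechst 33342 imaging define cytotoxicity here, with EC10 (10% cell-count loss relative to DMSO) as point of departure. iPSC cardiomyocytes received 0.2-100 uM test chemical in 0.5% DMSO for 1.5 h at 37 C.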

[16] = TAMU_PeakParms_SingleDonor1434_QT: Texas A&M University (TAMU) 1.5-hr Human Induced Pluripotent Stem Cell (iPSC)-derived Cardiomyocytes Calcium (Ca+2) Flux Assay for Cardiotoxicity: QT (decay-rise ratio) (AID 2284235; active = hit-call score of the fitted dose curve at least 0.9, where 1 is the maximum)
Summary of the method: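 Decay/rise ratio of calcium-flux fluorescence scored after 90 min exposure (37C) of donor 1434 iPSC cardiomyocytes to 0.2–100 uM (0.5% DMSO). Beat-cessation and severe-notch points removed; POD is EC05, a 5% rise over DMSO.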

[17] = CCTE_Mundy_HCI_Cortical_NOG_NeuronCount: CCTE's Neurite Outgrowth Assay in rat cortical cells for Neuron Count, Mundy Lab (AID 2284236; active = hit-call score of the fitted dose curve at least 0.9, where 1 is the maximum;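 note: neurons counted by imaging betaIII-tubulin and Hoechst stained cortical cells; cells exposed to compound for about 48 hours before fixation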)
Summary of the method: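 Read-out: neuron number by high-content imaging of betaIII-tubulin (Alexa Fluor-488) and Hoechst-labelled rat primary cortical cells.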

[18] = CCTE_Mundy_HCI_Cortical_NOG_BPCount: CCTE's Neurite Outgrowth Assay in rat cortical cells for Branch Point Count, Mundy Lab (AID 2284237);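 for AC50: branch points counted about two days after chemical exposure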
Summary of the method: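 Measured 50.33 h after dosing, this morphology endpoint uses rat primary cortical cultures labelled for betaIII-tubulin. Branch points are quantified by high-content imaging, with DMSO as negative control and baseline.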

[19] = UKN2_HCS_IMR90_cell_viability: Viability Assessment in the University of Konstanz (UKN) Leist Lab Neural Crest Cell Migration Assay in human induced IMR90 Pluripotent Stem Cells (UKN2) (AID 2284233);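 note: cells exposed to compound for 24 h after a 24 h migration phase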
Summary of the method: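 Viability read as calcein-AM fluorescence by high-content imaging, Hoechst co-stain, 30 min. Human iPSC (IMR90) neural crest cells had migrated 24 h into stopper-defined gaps before 24 h chemical exposure. Fitted bidirectionally relative to DMSO.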

[20] = CCTE_Mundy_HCI_Cortical_Synap_Neur_Matur_NeuronCount: CCTE's Synaptogenesis and Neurite Maturation Assay in rat cortical cells for Neuron Count, Mundy Lab (AID 2284242; active = hit-call score of the fitted dose curve at least 0.9, where 1 is the maximum;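 for AC50: neuron number from Hoechst nuclei and MAP2 staining by high-content imaging; hits reduce neuron count versus DMSO baseline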)
Summary of the method: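 Rat cortical cultures; AraC DIV 5; chemical dosing + media change DIV 7 to DIV 12 (288.33 h readout). Fix, Hoechst, anti-MAP2/anti-synaptophysin immunostain; HCI neuron count vs DMSO baseline.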

Measured: AC50

Sequence of Tumor necrosis factor (Homo sapiens) (P01375 whole entry, looked up): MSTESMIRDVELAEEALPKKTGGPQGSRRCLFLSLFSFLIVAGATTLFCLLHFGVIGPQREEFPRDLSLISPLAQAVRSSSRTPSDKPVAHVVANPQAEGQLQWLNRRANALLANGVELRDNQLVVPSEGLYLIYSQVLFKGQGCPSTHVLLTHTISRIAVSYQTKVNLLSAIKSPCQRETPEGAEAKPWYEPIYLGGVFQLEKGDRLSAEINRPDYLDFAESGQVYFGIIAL

O=P(OCC(Br)CBr)(OCC(Br)CBr)OCC(Br)CBr (stereo unspecified)
inactive: [3] | [4] | [5] | [6] | [7]
active: [1] 33.6 µM | [2] 17.4 µM

O=c1ssc(Cl)c1Cl
active: [1] 8.17 µM | [2] 6.69 µM | [3] 7.5 µM | [4] 9.69 µM | [5] 6.24 µM | [6] 11.4 µM | [7] 7.41 µM

FC(F)(F)C(F)(C(F)(F)F)C(F)(F)C(F)(F)CC1CO1 (stereo unspecified)
inactive: [1] | [2] | [3] | [4] | [8] | [9] | [5] | [6] | [7] | [10] | [11] | [12] | [13] | [14]

O=C(O)C(F)(F)C(F)(F)C(=O)O
active: [1] 0.222 µM
inactive: [1] | [2] | [3] | [4] | [5] | [6] | [7] | [10] | [11] | [12] | [13] | [14]

COP(=O)(CCC(=O)NCO)OC
inactive: [10] | [12] | [13]

COC(=O)C(F)(F)C(F)(F)OC(F)(C(F)(F)F)C(F)(F)OC(F)=C(F)F (stereo unspecified)
inactive: [1] | [2] | [3] | [4] | [5] | [6] | [7] | [10] | [11] | [12] | [13] | [14]

c1cc2c3c(cccc3c1)CC2
inactive: [15] | [16]

CCOP(=S)(OCC)SCS(=O)(=O)CC
inactive: [1] | [2] | [3] | [4] | [5] | [6] | [7]

O=S(=O)(F)C(F)(F)C(F)(F)C(F)(F)C(F)(F)C(F)(F)C(F)(F)C(F)(F)C(F)(F)F
inactive: [1] | [2] | [3] | [4] | [5] | [6] | [7] | [10] | [11] | [12] | [13] | [14]

CCCCOCCOP(=O)(OCCOCCCC)OCCOCCCC
active: [1] 0.015 µM
inactive: [2] | [3] | [4] | [5] | [6] | [7]

O=P1(N(CCCl)CCCl)NCCCO1 (stereo unspecified)
inactive: [17] | [18] | [8] | [9]

CCOP(=S)(OCC)SCSCC
inactive: [19] | [17] | [18] | [8] | [9]
active: [20] 78.4 µM

NC(=O)C(F)(F)C(F)(F)F
inactive: [1] | [2] | [3] | [4] | [5] | [6] | [7] | [10] | [11] | [12] | [13] | [14]

Nc1ccc([N+](=O)[O-])cc1Cl
inactive: [1] | [2] | [3] | [4] | [5] | [6] | [7]

CCOc1ccc(C(C)(C)COCc2cccc(Oc3ccccc3)c2)cc1
inactive: [18] | [8] | [9]
active: [20] 15 µM

OCC(F)(F)OC(F)(F)C(F)(F)OC(F)(F)CO
inactive: [1] | [2] | [3] | [4] | [5] | [6] | [7] | [10] | [11] | [12] | [13] | [14]

O=P(Oc1ccccc1)(Oc1ccccc1)Oc1ccccc1
inactive: [16]

CCCCC(CC)COC(=O)c1c(Br)c(Br)c(Br)c(Br)c1C(=O)OCC(CC)CCCC (stereo unspecified)
inactive: [1] | [2] | [3] | [4] | [5] | [6] | [7]

Cc1c([N+](=O)[O-])cc2c(c1[N+](=O)[O-])C(C)(C)CC2(C)C
inactive: [3] | [4] | [5] | [6]
active: [1] 29.5 µM | [2] 6.96 µM | [7] 5.8 µM

CC(C)Nc1ccc(Nc2ccccc2)cc1
active: [1] 5 µM | [2] 20 µM | [3] 26 µM | [4] 20 µM | [5] 22.7 µM | [6] 30.5 µM | [7] 20 µM

O=S1(=O)OCC2C(CO1)C1(Cl)C(Cl)=C(Cl)C2(Cl)C1(Cl)Cl (stereo unspecified)
inactive: [2] | [3] | [4] | [5] | [6] | [7]
active: [1] 31 µM

CCC1(c2ccccc2)C(=O)N=C(O)NC1=O (stereo unspecified)
inactive: [18] | [8] | [9] | [20]

c1ccc2c(c1)sc1ccccc12
inactive: [1] | [2] | [3] | [4] | [5] | [6] | [7]

CO/N=C(/C(=O)OC)c1ccccc1COc1ccccc1C
active: [19] 9.92 µM | [17] 13.4 µM | [18] 14.2 µM | [8] 33.2 µM | [9] 82.5 µM | [20] 2.98 µM

CCOP(=S)(OCC)SCSc1ccc(Cl)cc1
active: [5] 3.97 µM | [7] 0.0408 µM
inactive: [1] | [2] | [3] | [4] | [6]

CC(O)C(F)(F)C(F)(F)F (stereo unspecified)
inactive: [1] | [2] | [3] | [4] | [5] | [6] | [7] | [10] | [11] | [12] | [13] | [14]

N#Cc1cc([N+](=O)[O-])ccc1N
inactive: [1] | [2] | [3] | [4] | [5] | [6] | [7]
